Most compounds without a hit are left out; they make up all but 28% or so of the library.
CYP2C9 inh – inhibitors of human CYP2C9; P11712; CYP2C9 Supersomes, luciferin-H conversion, luminescence; inhibition, % at 5 µM; actives 20% (n = 96,000); AID 777;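 active = blocking of liver enzyme CYP2C9 beyond about 50% at 5 µM, limit read from the data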
Target sequence (P11712 whole entry, looked up): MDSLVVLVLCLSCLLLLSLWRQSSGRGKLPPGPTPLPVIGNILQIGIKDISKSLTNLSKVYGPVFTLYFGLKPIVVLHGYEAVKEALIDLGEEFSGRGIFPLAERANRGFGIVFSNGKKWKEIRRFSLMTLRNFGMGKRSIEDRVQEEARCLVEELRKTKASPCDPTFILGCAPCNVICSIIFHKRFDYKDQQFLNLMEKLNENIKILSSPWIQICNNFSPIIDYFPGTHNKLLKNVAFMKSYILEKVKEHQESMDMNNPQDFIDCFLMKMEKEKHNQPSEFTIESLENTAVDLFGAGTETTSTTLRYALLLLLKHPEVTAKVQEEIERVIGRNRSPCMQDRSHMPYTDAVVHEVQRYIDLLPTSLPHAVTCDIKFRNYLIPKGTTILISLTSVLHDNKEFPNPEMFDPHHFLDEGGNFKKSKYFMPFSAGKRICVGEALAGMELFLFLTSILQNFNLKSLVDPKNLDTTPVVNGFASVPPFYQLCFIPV
D1 allo mod – allosteric modulators of human D1 dopamine receptor. P21728. B-score at 10 µM. HEK293 D1, CRE-luciferase, dopamine EC30 potentiation; actives deviate in either direction. actives 5.9% (n = 58,000);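 active = luminescence count or its row- and column-corrected plate score outside the 99.7% band of the plate's sample wells, on either side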
CYP2C19 act – increases human CYP2C19 enzyme activity; activation factor at 5 µM; recombinant CYP2C19, luciferin-H EGE luminescence; hits give high values; 0 = fully inhibited enzyme, 1 = untreated enzyme; 96,000 tested, under 10 active; AID 1025;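 active = activation factor of at least 2 at 5 µM in the primary screen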
CYP2C19 inh – inhibitors of human CYP2C19 | CYP2C19 Supersomes, luciferin-H EGE luminescence, 30 min | actives 21% (n = 96,000) | inhibition, % at 5 µM | P33261 | AID 778;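 active = CYP2C19 inhibition above a set limit at 5 µM in the primary screen, cut at about 50% in these data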
CYP2C9 act – CYP2C9 (human) activation. P11712. recombinant CYP2C9, luciferin-H conversion, luminescence; hits give high values; factor 1 = untreated enzyme, 0 = blocked. activation factor at 5 µM. actives 1.4% (n = 96,000);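 active = activation factor of 2 or more for CYP2C9 at a 5 µM dose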
hDAT+cocaine – modulates human dopamine transporter uptake under cocaine | AID 449768 | LLC-PK1 hDAT cells, [14C]-dopamine uptake with cocaine IC80; actives deviate in either direction | actives 1.3% (n = 110,000) | Q01959 | B-score at 10 µM;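 active = Z score or B-score, a plate-position-corrected score, falls beyond the plate's 99.7% confidence bounds, in either direction; inactive = both scores lie inside the 99.7% bounds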
Large screens that a line does not name were inactive.

Cc1nnc(SCC(=O)Nc2ncc(Cc3ccc(F)cc3)s2)n1N	none
Clc1ccc(OCCSc2ncccn2)cc1	none (no result: D1 allo mod)
Cc1ccc2c(c1)cc(CN(CCc1ccccc1)C(=O)N1CCOCC1)c1nnnn12	CYP2C9 inh 64, CYP2C19 inh 53
CCOc1cc(-c2ccc(N)c(OCC)c2)ccc1N	CYP2C9 inh 91.1, CYP2C19 inh 98.1
COc1ccc(S(=O)(=O)N(C)CC(=O)Nc2cccc(C(C)=O)c2)cc1C	none (no result: D1 allo mod)
COc1ccc(OC)c(NC(=O)CSc2ncnc3c2cnn3-c2ccccc2Cl)c1	none (no result: CYP2C9 inh, D1 allo mod, CYP2C19 act, CYP2C19 inh, CYP2C9 act)
Cc1cc(C)c2nc(N)sc2c1	CYP2C19 inh 67.6
CC1CCCCC1NC(=S)Nc1ccc(SC(F)F)cc1 (stereo not given)	CYP2C19 inh 61, CYP2C9 act 2.3 (no result: D1 allo mod)
O=C(COC(=O)CNC(=O)c1ccc(Br)o1)Nc1ccc2c(c1)OCCO2	none
Clc1ccc2c(NCc3ccco3)ncnc2c1	CYP2C9 inh 55, CYP2C19 inh 79 (no result: D1 allo mod)
C=C(C)CSc1nnc(-c2ccccc2)n1N	none (no result: hDAT+cocaine)
COc1ccccc1N(CC(=O)Nc1cc(C)on1)S(=O)(=O)c1ccc(Cl)cc1	CYP2C9 inh 98, CYP2C19 inh 91 (no result: D1 allo mod)
Cc1noc(C)c1COc1cccc(C(=O)OCCOc2ccc(F)cc2)c1	CYP2C9 inh 89, CYP2C19 inh 98
Brc1ccc(-c2noc(CCc3ccccc3)n2)o1	none (no result: D1 allo mod)
Cc1cc(C)c2[nH]c(=O)c(C(c3nnnn3CC3CCCO3)N3CCCC(C)C3)cc2c1 (stereo not given)	none
C=CCn1c(Cc2c[nH]c3ccccc23)n[nH]c1=S	CYP2C19 inh 62
O=C(Nc1nccs1)C1CCN(S(=O)(=O)c2cnc[nH]2)CC1	CYP2C9 inh 86
COc1ccc(N2CCN(C(=O)CSc3ccccc3)CC2)cc1	none
CCc1nn(C(C)C(=O)NC(C)CCc2ccco2)c(=O)c2cc3occc3n12 (stereo not given)	CYP2C9 inh 77.3, CYP2C19 inh 59.5
CCn1c2ccccc2c2nnc(SCC(=O)c3ccccc3)nc21	none (no result: D1 allo mod)
O=C(N1CCCC1)C12CCC3CC(CC(C3)C1)C2	none (no result: D1 allo mod)
COc1ccc(C(=O)COC(=O)CCN2C(=O)C3C4CC(C(Br)C4Br)C3C2=O)cc1 (stereo not given)	hDAT+cocaine -2.3 (no result: D1 allo mod)
COc1cc(C=O)cc(OC)c1OS(=O)(=O)c1ccc(NC(C)=O)cc1	CYP2C19 inh 91.2, CYP2C9 act 2.8 (no result: D1 allo mod)
O=C(Cc1c(F)cccc1Cl)NCCCn1ccnc1	CYP2C9 inh 78.8, CYP2C19 inh 91.7 (no result: D1 allo mod)
O=C(CN1CCN(c2ccccc2)CC1)Nc1cccc(C(F)(F)F)c1	none
CC(=O)Nc1ccc(OC(=O)c2cc3ccccc3oc2=O)cc1	none (no result: D1 allo mod)
CCOc1cc(N2CCOCC2)c(OCC)cc1NC(=O)c1nc2nc(C)cc(C)n2n1	none (no result: hDAT+cocaine)
Clc1ccc(CO/N=C/c2c(-c3ccccc3)nc3n2CCS3)c(Cl)c1	CYP2C9 inh 65 (no result: D1 allo mod)
COc1cccc(N(CC(=O)Nc2ccccc2C)S(C)(=O)=O)c1	CYP2C19 inh 62.9
COC(=O)Cn1c(C)c(C#N)c2ccccc21	none (no result: CYP2C9 inh, D1 allo mod, CYP2C19 act, CYP2C19 inh, CYP2C9 act)
Cc1ccc(-n2c(-c3cc(C)n(C)n3)n[nH]c2=S)cc1	none (no result: D1 allo mod)
CCOC(=O)C(=O)Nc1nnc(CCc2ccccc2)s1	none (no result: CYP2C9 inh, D1 allo mod, CYP2C19 act, CYP2C19 inh, CYP2C9 act)
C#CCOC(=O)c1ccccc1C(=O)O	none (no result: CYP2C9 inh, D1 allo mod, CYP2C19 act, CYP2C19 inh, CYP2C9 act)
O=C(Nc1cnn(Cc2ccc(Cl)c(Cl)c2)c1)c1nc2ncccn2n1	none
N=c1cc(C2(O)CCCCC2)n2c(nc3ccccc32)s1	CYP2C9 inh 58
Cc1ccc(O)c(-c2cc(-c3ccccc3C)[nH]n2)c1	CYP2C9 inh 98, CYP2C19 inh 82
Cc1cccc(C)c1NC(=O)CSc1nnc(-c2ccco2)n1N	CYP2C19 inh 57
N#Cc1nc(-c2cccs2)oc1N1CCN(Cc2ccccc2)CC1	none
CN1C(=O)C(=C2CCCCCC2)SC1=S	none
COc1cccc(NC(=O)N2CCN(c3cccc(C)c3)C(C)C2)c1 (stereo not given)	CYP2C19 inh 58.7
CCCCN1C(=O)C(O)(CC(=O)c2ccccc2OC)c2ccccc21 (stereo not given)	none (no result: CYP2C9 inh, CYP2C19 act, CYP2C19 inh, CYP2C9 act)
CC1CCc2c(sc3nc(SCC(=O)NCc4ccco4)nc(N)c23)C1 (stereo not given)	CYP2C9 inh 61
CCOC(=O)C1CCCN(C(=O)c2cn(CC)c3ccc(S(=O)(=O)N4CCCC4)cc3c2=O)C1 (stereo not given)	none (no result: D1 allo mod)
O=C1NC(NS(=O)(=O)c2ccccc2)(C(F)(F)F)C(=O)N1Cc1cccnc1 (stereo not given)	CYP2C9 inh 66.9
O=C(c1cc(-c2ccc(Cl)c(Cl)c2)on1)N1CCCC1	none
CCOC(=O)/C(=N\Nc1ccc(OC)cc1)c1csc(Nc2ccccc2)n1	none (no result: D1 allo mod)
CCOC(=O)C1=C(c2ccccc2)NC(SC)=C(C#N)C1c1ccco1 (stereo not given)	CYP2C9 inh 78
COc1ccc(CNC(=O)CN(C(=O)c2ccc(CN3CCOCC3)o2)C2CCCC2)cc1	none (no result: CYP2C9 inh, CYP2C19 act, CYP2C19 inh, CYP2C9 act)
CCC1CCCCN1C(=O)COC(=O)c1cc2ccccc2cc1O (stereo not given)	CYP2C19 inh 53.3
CCOc1ccccc1-c1nnc(SCC(=O)Nc2ccccc2)o1	CYP2C9 act 2.4
CCOC(=O)CSc1nc2cc(OC)ccc2cc1C#N	CYP2C9 inh 88.9, hDAT+cocaine -9.81
COc1ccc(-n2c(N)c(C(=O)NCc3ccco3)c3nc4ccccc4nc32)cc1	none (no result: D1 allo mod)
Cc1nc2scc(-c3cccs3)c2c(=O)o1	CYP2C9 inh 55, CYP2C19 inh 80
CCOC(=O)c1nnn(CC(=O)Nc2cccc(Cl)c2C)c1C(=O)OCC	CYP2C9 inh 67.2, CYP2C19 inh 93.6
O=C(Nc1ccc2oc(=O)ccc2c1)c1cccnc1Cl	none (no result: CYP2C9 inh, D1 allo mod, CYP2C19 act, CYP2C19 inh, CYP2C9 act)
NC(=O)c1c(NC(=O)COC(=O)CSc2nnc(-c3ccc(Cl)cc3)o2)sc2c1CCC2	CYP2C9 inh 79.1
CC(c1ccccc1)C1CC(=O)N(Cc2ccco2)C1=O (stereo not given)	CYP2C19 inh 90.7
CCCCCCOc1ccc(OCC(O)CN2C(=O)NC(C)(C)C2=O)cc1 (stereo not given)	none
CCOc1cc(/C=C2/C(=O)N(c3ccccc3)N=C2C)ccc1OC(=O)c1ccco1	none (no result: CYP2C9 inh, D1 allo mod, CYP2C19 act, CYP2C19 inh, CYP2C9 act)
CCc1nnc(NC(=O)CSc2nnc3scc(-c4ccc(C)cc4)n23)s1	none (no result: CYP2C9 inh, CYP2C19 act, CYP2C19 inh, CYP2C9 act)

High-throughput results: PubChem, several laboratories
